Experimental data as given in the supplement of paper PMC10849652.
The full data set covers some 8,800 targets. This sample favours those with a hit. About 0.5% of all pairs of compound and target were hits.

What was measured:
Experiment in all cases: log2 fold change, soluble protein after heating vs DMSO (PISA); higher = thermal stabilisation; K562 lysate, 10 uM; active = over 0.2 and 3.5 SD of the protein, either way, in both replicates (recomputed)
[1] = compound: C1=CC=C(C=C1)[C@H](COC2=CC3=C(C=C2)NC(=O)N3)NC(=O)C4=CC=CN(C4=O)CC5=CC(=C(C=C5)F)F
Outline: (§1)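 Quantification was by TMTpro 16plex LC-MS/MS with equalised channel sums, applied to the supernatant after 21,000xg for 90 min. Samples were crude K562 extract at 1 mg/mL protein in PBS pH 7.4 with 1 mM MgCl2, treated with 10 μM compound for 30 min, heated for 3 min across 48°C-58°C, pooled and brought to 0.5% NP-40 at 4°C. Values are log-two fold changes in thermal stability relative to solvent controls, from duplicates.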

[2] = compound: CC1=C(SC2=C1C(=N[C@H](C3=NN=C(N32)C)CC(=O)N)C4=CC=C(C=C4)Cl)C
Outline: as §1

[3] = compound: CC1=C2C(=CC=C1)N=C(N(C2=O)C3=CC=CC=C3C)CN4C=NC5=C(N=CN=C54)N
Outline: as §1

[4] = compound: Cc1sc2c(c1C)C(c1ccc(Cl)cc1)=N[C@@H](CC(=O)OC(C)(C)C)c1nnc(C)n1-2
Outline: as §1

[5] = compound: c1ccc([C@@H]2C[C@H]2NC2CCNCC2)cc1
Outline: as §1

Measured: log2 fold change

STK24 (UniProt B4DR80)
inactive: [1] -0.025 | [2] 0.003 | [3] -0.041 | [4] -0.019 | [5] -0.055

SYNRG (UniProt Q9UMZ2)
Chain of UniProt Q9UMZ2 (Q9UMZ2 whole entry, looked up): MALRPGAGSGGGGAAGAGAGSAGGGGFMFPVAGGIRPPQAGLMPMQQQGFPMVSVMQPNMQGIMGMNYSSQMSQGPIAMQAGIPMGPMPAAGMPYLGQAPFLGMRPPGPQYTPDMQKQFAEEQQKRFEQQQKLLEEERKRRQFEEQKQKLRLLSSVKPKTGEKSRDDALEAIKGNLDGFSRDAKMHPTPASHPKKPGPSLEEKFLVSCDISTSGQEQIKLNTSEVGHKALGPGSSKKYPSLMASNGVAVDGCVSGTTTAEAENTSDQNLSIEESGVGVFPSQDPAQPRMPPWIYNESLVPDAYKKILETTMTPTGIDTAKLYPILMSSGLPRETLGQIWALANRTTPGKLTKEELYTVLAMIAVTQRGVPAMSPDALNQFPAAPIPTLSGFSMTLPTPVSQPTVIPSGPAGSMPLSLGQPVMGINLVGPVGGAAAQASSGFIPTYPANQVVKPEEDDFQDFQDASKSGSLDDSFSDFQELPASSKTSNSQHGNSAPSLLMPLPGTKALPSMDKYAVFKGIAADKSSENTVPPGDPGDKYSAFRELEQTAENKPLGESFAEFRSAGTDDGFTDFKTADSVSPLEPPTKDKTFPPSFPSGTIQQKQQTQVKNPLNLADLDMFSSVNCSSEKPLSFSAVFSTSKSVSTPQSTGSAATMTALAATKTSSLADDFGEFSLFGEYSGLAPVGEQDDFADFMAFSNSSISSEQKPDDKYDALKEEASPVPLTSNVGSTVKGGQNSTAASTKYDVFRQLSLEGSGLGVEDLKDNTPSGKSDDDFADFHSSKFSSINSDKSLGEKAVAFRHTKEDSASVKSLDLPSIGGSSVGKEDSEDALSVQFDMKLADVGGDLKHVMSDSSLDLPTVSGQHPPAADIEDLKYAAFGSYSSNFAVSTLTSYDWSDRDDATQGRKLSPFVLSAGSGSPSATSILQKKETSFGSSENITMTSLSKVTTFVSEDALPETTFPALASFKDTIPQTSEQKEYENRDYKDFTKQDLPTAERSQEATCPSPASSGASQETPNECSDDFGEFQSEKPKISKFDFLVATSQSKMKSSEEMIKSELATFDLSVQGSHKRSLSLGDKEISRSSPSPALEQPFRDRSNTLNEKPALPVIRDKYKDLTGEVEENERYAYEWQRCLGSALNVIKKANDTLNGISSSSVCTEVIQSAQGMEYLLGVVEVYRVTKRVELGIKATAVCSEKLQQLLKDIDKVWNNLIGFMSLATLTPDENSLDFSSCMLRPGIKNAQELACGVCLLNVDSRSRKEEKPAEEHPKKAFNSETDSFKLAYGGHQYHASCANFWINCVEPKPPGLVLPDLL
inactive: [1] -0.033 | [2] 0.05 | [3] 0 | [4] 0.005 | [5] 0.032

SMC4 (UniProt C9JJ64)
inactive: [1] -0.189 | [2] 0.179

TAF6L (UniProt Q9Y6J9)
Chain of UniProt Q9Y6J9 (Q9Y6J9 whole entry, looked up): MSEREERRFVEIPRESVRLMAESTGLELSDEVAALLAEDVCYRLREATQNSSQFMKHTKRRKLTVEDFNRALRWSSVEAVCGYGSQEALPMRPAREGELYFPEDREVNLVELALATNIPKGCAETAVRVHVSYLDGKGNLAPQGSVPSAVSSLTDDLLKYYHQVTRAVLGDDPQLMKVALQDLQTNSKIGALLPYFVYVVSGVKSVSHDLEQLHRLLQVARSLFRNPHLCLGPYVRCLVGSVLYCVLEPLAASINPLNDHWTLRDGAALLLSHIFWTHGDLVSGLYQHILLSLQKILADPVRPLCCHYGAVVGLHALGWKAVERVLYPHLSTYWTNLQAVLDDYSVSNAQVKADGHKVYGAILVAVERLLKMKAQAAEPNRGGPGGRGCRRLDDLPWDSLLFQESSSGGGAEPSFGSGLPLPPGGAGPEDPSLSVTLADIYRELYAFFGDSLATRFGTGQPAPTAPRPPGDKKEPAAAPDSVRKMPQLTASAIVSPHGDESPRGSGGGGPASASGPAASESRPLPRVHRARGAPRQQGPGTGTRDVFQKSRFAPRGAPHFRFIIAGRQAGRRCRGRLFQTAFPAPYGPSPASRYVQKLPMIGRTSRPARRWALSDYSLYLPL
inactive: [1] 0.011 | [2] -0.027 | [3] -0.094 | [4] -0.02 | [5] 0.061

SPAG1 (UniProt Q07617)
inactive: [1] -0.046 | [2] -0.327 | [3] 0.081

SLC27A2 (UniProt O14975)
Chain of UniProt O14975 (O14975 whole entry, looked up): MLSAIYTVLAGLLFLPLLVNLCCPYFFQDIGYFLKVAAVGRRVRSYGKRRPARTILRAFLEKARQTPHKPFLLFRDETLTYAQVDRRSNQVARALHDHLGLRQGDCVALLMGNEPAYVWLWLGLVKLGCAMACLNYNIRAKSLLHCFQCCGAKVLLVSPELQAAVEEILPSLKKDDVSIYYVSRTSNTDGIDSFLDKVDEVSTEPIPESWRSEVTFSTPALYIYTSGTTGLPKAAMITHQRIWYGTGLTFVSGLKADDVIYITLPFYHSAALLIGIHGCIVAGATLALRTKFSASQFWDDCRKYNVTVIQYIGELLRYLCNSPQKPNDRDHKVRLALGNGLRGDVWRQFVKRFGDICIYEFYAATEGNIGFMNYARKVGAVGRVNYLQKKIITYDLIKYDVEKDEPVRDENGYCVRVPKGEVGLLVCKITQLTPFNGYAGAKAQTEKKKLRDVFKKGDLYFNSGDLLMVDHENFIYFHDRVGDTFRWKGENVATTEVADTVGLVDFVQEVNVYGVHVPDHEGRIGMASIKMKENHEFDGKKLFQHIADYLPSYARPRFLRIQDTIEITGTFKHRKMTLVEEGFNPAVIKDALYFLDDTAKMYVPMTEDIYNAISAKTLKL
inactive: [1] 0.198 | [2] -0.064 | [3] -0.043 | [4] -0.063 | [5] -0.05

SLC25A25 isoform 3 (UniProt Q6KCM7)
inactive: [1] 0.064 | [2] -0.027 | [3] 0.013 | [4] 0.034 | [5] 0.023

SFR1 isoform 2 (UniProt Q86XK3)
inactive: [1] -0.035 | [2] -0.005 | [3] -0.01 | [4] 0 | [5] 0.072

SMIM12 (UniProt Q96EX1)
Chain of UniProt Q96EX1 (Q96EX1 whole entry, looked up): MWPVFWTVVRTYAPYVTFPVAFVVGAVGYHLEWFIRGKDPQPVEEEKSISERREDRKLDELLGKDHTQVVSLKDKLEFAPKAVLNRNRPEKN
inactive: [1] -0.026 | [2] -0.006 | [3] 0.004 | [4] 0.105 | [5] 0.153

SLC39A11 (UniProt Q8N1S5)
Chain of UniProt Q8N1S5 (Q8N1S5 whole entry, looked up): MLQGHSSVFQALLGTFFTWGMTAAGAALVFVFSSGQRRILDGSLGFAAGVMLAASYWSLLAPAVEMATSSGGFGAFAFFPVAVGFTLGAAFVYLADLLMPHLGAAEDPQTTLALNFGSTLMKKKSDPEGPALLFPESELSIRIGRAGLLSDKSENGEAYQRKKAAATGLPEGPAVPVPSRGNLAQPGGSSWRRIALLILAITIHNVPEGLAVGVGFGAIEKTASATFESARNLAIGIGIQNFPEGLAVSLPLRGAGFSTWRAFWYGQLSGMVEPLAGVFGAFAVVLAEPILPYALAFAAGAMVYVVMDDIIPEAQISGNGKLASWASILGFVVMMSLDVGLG
inactive: [1] 0.022 | [2] -0.041 | [3] 0.063 | [4] 0.186 | [5] 0.036

TANGO6 (UniProt Q9C0B7)
inactive: [1] 0.05 | [2] -0.021 | [3] -0.036 | [4] 0.043 | [5] -0.009

TARBP2 (UniProt Q15633)
Chain of UniProt Q15633 (Q15633 whole entry, looked up): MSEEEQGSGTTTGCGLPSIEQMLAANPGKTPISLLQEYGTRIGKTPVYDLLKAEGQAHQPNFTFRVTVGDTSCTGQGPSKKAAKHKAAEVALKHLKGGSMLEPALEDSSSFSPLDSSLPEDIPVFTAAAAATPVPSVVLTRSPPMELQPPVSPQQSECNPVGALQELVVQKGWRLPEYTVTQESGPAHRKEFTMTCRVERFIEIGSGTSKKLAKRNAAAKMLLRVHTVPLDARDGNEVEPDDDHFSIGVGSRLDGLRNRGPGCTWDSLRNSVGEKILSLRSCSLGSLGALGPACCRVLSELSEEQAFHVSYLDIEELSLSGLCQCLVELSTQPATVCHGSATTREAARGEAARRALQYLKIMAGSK
inactive: [1] 0.001 | [2] -0.003 | [3] -0.003 | [4] -0.019 | [5] 0.051

SQLE (UniProt Q14534)
inactive: [1] 0.044 | [2] 0.054 | [3] -0.099 | [4] 0.012 | [5] 0.031

SMN1 (UniProt Q16637)
Chain of UniProt Q16637 (Q16637 whole entry, looked up): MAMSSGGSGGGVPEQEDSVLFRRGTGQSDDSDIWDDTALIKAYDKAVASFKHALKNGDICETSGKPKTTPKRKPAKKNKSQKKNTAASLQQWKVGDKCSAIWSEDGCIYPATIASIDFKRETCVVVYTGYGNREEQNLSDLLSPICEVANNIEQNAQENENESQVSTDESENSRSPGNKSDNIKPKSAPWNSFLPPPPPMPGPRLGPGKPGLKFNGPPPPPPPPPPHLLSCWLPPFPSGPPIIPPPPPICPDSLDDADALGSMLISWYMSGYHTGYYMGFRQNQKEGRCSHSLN
inactive: [1] 0.083 | [2] -0.054 | [3] 0.054 | [4] -0.012 | [5] 0.024

SYK (UniProt P43405)
inactive: [1] -0.016 | [2] 0.06 | [3] 0.135 | [4] 0.008 | [5] -0.052

SRSF9 (UniProt Q13242)
Chain of UniProt Q13242 (Q13242 whole entry, looked up): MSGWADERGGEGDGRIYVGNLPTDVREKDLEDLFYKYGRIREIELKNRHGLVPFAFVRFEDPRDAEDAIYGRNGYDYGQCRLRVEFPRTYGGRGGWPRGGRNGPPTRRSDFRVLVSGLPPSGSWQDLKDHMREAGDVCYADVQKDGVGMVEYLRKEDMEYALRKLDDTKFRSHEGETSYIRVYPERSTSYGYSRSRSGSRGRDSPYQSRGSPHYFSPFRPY
inactive: [1] 0.015 | [2] 0.024 | [3] -0.076 | [4] 0.06 | [5] -0.014

TARBP1 (UniProt Q13395)
inactive: [1] -0.108 | [2] -0.025 | [3] 0.112 | [4] 0.016 | [5] 0.053

SHC1 isoform 6 (UniProt P29353)
inactive: [1] 0.019 | [2] 0.006 | [3] 0.056 | [4] 0.087 | [5] 0.25

SNX6, A0A0A0MRI2
inactive: [1] 0.014 | [2] 0.006 | [3] 0.016 | [4] 0.017 | [5] 0.115

STAU1 (UniProt O95793)
inactive: [1] -0.023 | [2] -0.021 | [3] 0.012 | [4] 0.059 | [5] 0.09

STK3 isoform 2 (UniProt Q13188)
Chain of UniProt Q13188 (Q13188 whole entry, looked up): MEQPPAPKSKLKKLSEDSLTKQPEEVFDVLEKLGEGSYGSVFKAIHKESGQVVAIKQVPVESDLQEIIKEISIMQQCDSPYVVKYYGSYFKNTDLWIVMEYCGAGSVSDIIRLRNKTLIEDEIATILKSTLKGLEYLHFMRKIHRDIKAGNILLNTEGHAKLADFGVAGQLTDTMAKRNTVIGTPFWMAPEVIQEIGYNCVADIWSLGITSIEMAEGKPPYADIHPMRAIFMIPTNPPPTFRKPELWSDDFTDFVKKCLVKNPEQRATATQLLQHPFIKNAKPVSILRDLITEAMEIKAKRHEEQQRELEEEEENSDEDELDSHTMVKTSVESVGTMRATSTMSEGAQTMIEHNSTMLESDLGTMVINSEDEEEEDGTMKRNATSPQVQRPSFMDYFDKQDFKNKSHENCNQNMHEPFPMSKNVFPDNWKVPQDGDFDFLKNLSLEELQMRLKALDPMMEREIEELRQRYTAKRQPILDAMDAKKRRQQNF
inactive: [1] -0.031 | [2] -0.042 | [3] -0.108 | [4] 0.01 | [5] -0.073

SPA17 (UniProt Q15506)
Chain of UniProt Q15506 (Q15506 whole entry, looked up): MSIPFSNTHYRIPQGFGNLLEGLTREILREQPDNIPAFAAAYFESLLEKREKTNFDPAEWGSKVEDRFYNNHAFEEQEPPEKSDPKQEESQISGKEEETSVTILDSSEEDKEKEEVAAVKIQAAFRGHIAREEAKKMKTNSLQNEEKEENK
inactive: [1] 0.057 | [2] -0.064 | [3] -0.006 | [4] -0.132 | [5] -0.364

SULT1A1 (UniProt P50225)
Chain of UniProt P50225 (P50225 whole entry, looked up): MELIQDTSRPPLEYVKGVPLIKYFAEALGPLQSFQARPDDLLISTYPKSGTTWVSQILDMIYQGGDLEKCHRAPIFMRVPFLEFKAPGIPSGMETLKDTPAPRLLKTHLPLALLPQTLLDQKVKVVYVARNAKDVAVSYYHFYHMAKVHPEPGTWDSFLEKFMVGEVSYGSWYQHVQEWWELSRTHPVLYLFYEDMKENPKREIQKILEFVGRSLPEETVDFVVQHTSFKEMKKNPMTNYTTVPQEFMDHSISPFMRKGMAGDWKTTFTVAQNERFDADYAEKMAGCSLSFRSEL
inactive: [1] -0.022 | [2] -0.02 | [3] 0 | [4] 0.051 | [5] 0.088

SRSF2 (UniProt Q01130)
inactive: [1] 0.023 | [2] -0.011 | [3] 0 | [4] -0.058 | [5] -0.129

SMC4 (UniProt Q9NTJ3)
inactive: [1] -0.033 | [2] 0.003 | [3] -0.011 | [4] -0.005 | [5] 0.055
